Data as given in PubChem BioAssay.
Unmarked numbers belong to inactive results.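 Rule for the calls: active = inhibition above 50%, about 3 SD of the validation set; inactive = the rest.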

Each compound was assayed against Integrin beta-1 (Homo sapiens) + Integrin alpha-4 (Homo sapiens) (UniProt P13612+P05556) (assay: alpha4beta1 integrin LIBS antibody binding reduction – U937 cells, HUTS-21 mAb, flow cytometry, validation set, VLA-4 allosteric modulator project, pilot screen (AID 2674;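 note: antibody binding induced by the VLA-4 ligand LDV present at three times its Kd; 0% = LDV ligand with antibody and no compound and 100% = antibody without LDV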)). Settings: HUTS-21 LIBS mAb binding, at 6.7 µM, active compounds read high.
Sequence of Integrin beta-1 (Homo sapiens) + Integrin alpha-4 (Homo sapiens) (P05556 whole entry, looked up): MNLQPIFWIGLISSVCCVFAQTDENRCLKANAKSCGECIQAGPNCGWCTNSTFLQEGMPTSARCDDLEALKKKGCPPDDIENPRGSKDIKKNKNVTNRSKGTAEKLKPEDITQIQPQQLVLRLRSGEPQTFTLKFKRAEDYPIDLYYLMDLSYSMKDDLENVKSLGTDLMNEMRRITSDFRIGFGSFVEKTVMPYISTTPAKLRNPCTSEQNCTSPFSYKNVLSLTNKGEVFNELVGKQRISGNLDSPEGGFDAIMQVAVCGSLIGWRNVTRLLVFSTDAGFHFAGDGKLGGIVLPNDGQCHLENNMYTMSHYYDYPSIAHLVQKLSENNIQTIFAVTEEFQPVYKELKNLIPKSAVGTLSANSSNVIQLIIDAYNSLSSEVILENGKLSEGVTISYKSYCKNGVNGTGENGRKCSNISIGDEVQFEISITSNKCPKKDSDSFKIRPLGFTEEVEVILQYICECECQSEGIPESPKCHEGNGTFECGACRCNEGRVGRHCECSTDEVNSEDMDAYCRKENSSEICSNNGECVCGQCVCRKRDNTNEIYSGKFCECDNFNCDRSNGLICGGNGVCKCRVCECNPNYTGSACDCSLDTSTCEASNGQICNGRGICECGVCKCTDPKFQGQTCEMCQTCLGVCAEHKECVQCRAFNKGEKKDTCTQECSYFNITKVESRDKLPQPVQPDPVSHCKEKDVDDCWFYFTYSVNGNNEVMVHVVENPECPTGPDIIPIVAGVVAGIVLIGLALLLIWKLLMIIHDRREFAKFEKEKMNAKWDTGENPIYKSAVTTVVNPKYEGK
Sequence of Integrin beta-1 (Homo sapiens) + Integrin alpha-4 (Homo sapiens) (P13612 whole entry, looked up): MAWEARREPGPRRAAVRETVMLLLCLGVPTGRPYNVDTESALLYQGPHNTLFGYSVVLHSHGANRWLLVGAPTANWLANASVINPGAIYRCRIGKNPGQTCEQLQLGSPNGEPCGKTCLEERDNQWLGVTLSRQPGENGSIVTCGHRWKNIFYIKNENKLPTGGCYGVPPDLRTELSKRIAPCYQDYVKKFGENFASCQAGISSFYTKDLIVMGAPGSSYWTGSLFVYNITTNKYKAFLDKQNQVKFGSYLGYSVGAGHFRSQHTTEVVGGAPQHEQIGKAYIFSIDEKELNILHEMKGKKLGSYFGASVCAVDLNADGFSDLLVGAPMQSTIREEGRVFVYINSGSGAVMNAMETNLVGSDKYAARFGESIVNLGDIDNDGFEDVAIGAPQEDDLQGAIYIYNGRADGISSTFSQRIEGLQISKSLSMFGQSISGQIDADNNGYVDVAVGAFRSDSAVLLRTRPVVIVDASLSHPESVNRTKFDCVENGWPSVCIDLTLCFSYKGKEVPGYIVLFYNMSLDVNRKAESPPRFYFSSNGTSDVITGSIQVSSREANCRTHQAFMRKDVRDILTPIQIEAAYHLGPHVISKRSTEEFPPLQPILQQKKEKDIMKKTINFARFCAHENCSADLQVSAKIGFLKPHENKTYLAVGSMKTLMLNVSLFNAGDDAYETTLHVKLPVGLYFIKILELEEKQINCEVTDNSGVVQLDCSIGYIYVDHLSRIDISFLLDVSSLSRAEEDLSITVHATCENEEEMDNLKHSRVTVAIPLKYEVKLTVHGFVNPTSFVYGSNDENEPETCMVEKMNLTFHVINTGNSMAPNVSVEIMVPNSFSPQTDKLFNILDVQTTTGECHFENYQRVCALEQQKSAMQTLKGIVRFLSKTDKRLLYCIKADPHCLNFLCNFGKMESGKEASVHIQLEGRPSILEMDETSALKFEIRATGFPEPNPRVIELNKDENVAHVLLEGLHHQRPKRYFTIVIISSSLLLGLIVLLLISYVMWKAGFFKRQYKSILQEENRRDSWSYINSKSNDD
Work on CCC(COC(=O)c1cc(OC)c(OC)c(OC)c1)(c1ccccc1)N(C)C (configuration not stated) yielded an inhibition of 1.44%. Nc1ccc([As](=O)(O)O)cc1 was tested, and the inhibition was 7.22%. For CCCC(C)(COC(N)=O)COC(=O)NC(C)C (configuration not stated), the inhibition was 23.6%. Compound c1cnc2c(c1)ccc1ncccc12 has an inhibition of 0.59%. NCCc1ccc(O)cc1 showed an inhibition of -2.82%. C[C@]12CC[C@@H]3c4ccc(O)c(O)c4CC[C@H]3[C@@H]1CC[C@@H]2O showed an inhibition of 27.7%. For CC(CCc1ccccc1)NC(C)C(O)c1ccc(O)cc1 (configuration not stated), the inhibition was -20.8%. For Clc1ccc(COC(Cn2ccnc2)c2ccc(Cl)cc2Cl)c(Cl)c1 (configuration not stated), the inhibition was -1.12%. CC12CN3CC(c4ccccc4)(CN(C1)C31CCCCC1)C2=O gave an inhibition of 9.13%. In the case of c1ccc2c(c1)OCC(C1=NCCN1)O2 (configuration not stated), the inhibition is reported as 0.69%. COc1cc(/C=C2\C(=O)NC(=O)N(c3ccccc3)C2=O)c([N+](=O)[O-])cc1OC was tested, and the inhibition was 13.7%. In the case of CC12CCC3C(CC=C4CC5(CCC43C)OCCO5)C1CCC2=O (configuration not stated), the inhibition is reported as -9.06%. COc1ccc2c3c([nH]c2c1)C(C)=NCC3 showed an inhibition of -16.1%. In the case of CCCC(=O)OCC[N+](C)(C)C, the inhibition is reported as 14.2%. Compound C[C@]12CCC(=O)C=C1CC[C@@H]1[C@@H]2C(=O)C[C@]2(C)C(=O)CC[C@@H]12 has an inhibition of 6.55%. Work on Cc1nc2ccccc2c(=O)n1-c1ccc(C(=O)O)cc1 yielded an inhibition of 2.93%. With CC/C(=C\C=C\[C@@H]1C=C[C@@H]2CCC[C@H]2[C@@H]1C(=O)c1ccc[nH]1)[C@@H]1O[C@@H]([C@@H](C)C(=O)O)CC[C@@H]1C the inhibition was -7.08%.
